EBV LMP1 NFkB: EBV LMP1-driven NF-kappaB luciferase reporter inhibitors, primary screen, cell-based, luminescence, single point; inhibition, % at 12.5 µM; 0.69% of 350,000 active; AID 504558, 2011; LMP1-induced NF-kappaB luciferase reporter cells; in the data active = inhibition above about 41%
697 NFkB inh: inhibitors of PMA/ionomycin-induced NF-kB reporter, 697 cells, primary screen, B-cell NF-kB inhibitor project, cell-based, luminescence, uHTS; 697 B-cell NF-kB luciferase reporter, 16 h; AID 435022, 2010; inhibition, % at 4 µM; 0.33% of 330,000 active; in the data active = inhibition above about 35%
Shn3 3UTR inh: reduction of Shn3 3'UTR firefly luciferase signal, primary screen, Schnurri-3 inhibitor project, cell-based, Clone20 osteoblasts, set 2 | 0.52% of 360,000 active | inhibition, % at 12.5 µM | Clone20 osteoblast Shn3 3'UTR firefly luciferase, 24 h | AID 588674, 2011;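 active = mean inhibition of at least 75% with every replicate also reaching 75%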
TRPM1 prom inh: inhibitors of MITF-dependent TRPM1 promoter reporter, primary screen, cell-based, SK-MEL-5, single point, luciferase; SK-MEL-5 TRPM1 promoter luciferase, 24 h; inhibition, % at 12.5 µM; 0.83% of 330,000 active; AID 488899, 2010;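 active = mean inhibition across replicates of 60% or more, whatever share of single replicates reaches that level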
Gli-Sufu block: Gli-Sufu pathway antagonists, primary screen, luciferase luminescence, Sufu-KO-LIGHT cells, uHTS | Sufu-KO-LIGHT fibroblasts, Gli luciferase reporter luminescence | inhibition, % at 5 µM | 0.74% of 340,000 active;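 active = inhibition above about 55%, limit read from the data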
Jurkat NFkB inh: inhibitors of induced NF-kB luciferase reporter, primary screen, TCR NF-kB activation inhibitor project, cell-based, luminescence, uHTS | Jurkat, PMA/ionomycin-induced NF-kB luciferase reporter | inhibition, % at 4 µM | 0.53% of 330,000 active | AID 435003, 2010; in the data active = inhibition above about 50%
Jurkat NFkB conf: PMA/ionomycin-induced NF-kB reporter inhibitors, Jurkat retest, confirmation, T-cell NF-kB inhibitor project, cell-based, luminescence, single concentration; inhibition, % at 4 µM; shares compounds with Jurkat NFkB inh; Jurkat NF-kB luciferase, 16 h; AID 435020, 2010; 27% of 2,700 active;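 active = inhibition reaching about 45% at 4 µM in either replicate, limit read from the data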
A number is an active result; n = inactive; x = not tested or not shown. Sampled rows, rich in hits. Any-hit rate of the full collection: about 2.3%.

SMILES	EBV LMP1 NFkB	697 NFkB inh	Shn3 3UTR inh	TRPM1 prom inh	Gli-Sufu block	Jurkat NFkB inh	Jurkat NFkB conf
COc1ccc(NS(=O)(=O)c2cc(NC(=O)c3ccco3)ccc2N2CCCC2)cc1	n	n	n	n	n	62	n
Cc1nn(-c2ccccc2)c(Cl)c1C(=O)NCc1ccccc1F	n	n	n	n	n	n	x
CC(=O)O[C@H]1C(=O)[C@@]2(C)[C@H]([C@H](OC(=O)c3ccccc3)[C@]3(O)C[C@H](OC(=O)[C@H](O)C(NC(=O)c4ccccc4)c4ccccc4)C(C)=C1C3(C)C)[C@]1(OC(C)=O)CO[C@@H]1C[C@@H]2O (stereo partly drawn)	n	n	n	n	n	58.8	60.4
O=C(N/N=C/c1c(O)ccc2ccccc12)c1cccc(C(F)(F)F)c1	n	n	n	70.7	59.8	51.8	73.9
COc1ccc(NS(=O)(=O)c2cc(NC(=O)c3sccc3C)ccc2N2CCOCC2)cc1	n	n	n	n	n	50	n
COC(=O)c1ccc2nc(-c3ccc(F)cc3)c(Cc3ccccc3)n2c1	x	x	n	x	x	x	x
O=C(Nc1ccc2c(c1)CCC2)Nc1ccc(F)cc1F	n	n	n	n	n	n	n
COc1ccc(Nc2nc(N)c(C(=O)c3ccc(OC)cc3)s2)cc1	n	n	n	n	n	n	n
COc1ccc(C(=O)Nc2ccc3[nH]c(-c4cccc(OC)c4)cc(=O)c3c2)cc1	n	n	n	n	n	85.4	49.2
O=C(NCC(c1ccco1)N1CCc2ccccc21)C(=O)Nc1ccc(F)cc1F (stereo not drawn)	n	n	n	n	n	60.4	n
O=C(Nc1ccc(-c2nc3ccccc3s2)c(OC(=O)c2ccccc2)c1)c1ccccc1	n	n	n	n	n	n	n
OCCCNc1ncnc2c1cnn2-c1ccc(Cl)cc1	n	n	n	n	n	n	n
O=C(N/N=C/c1ccccn1)c1ccco1	n	n	n	n	n	n	x
COc1cc(/C=C(/C(=O)O)c2ccc(-c3ccccc3)cc2)cc(OC)c1OC	n	n	n	n	n	n	x
O=C(CC[C@H]1O[C@@H](n2cnc3c(NC(=O)c4ccccc4)ncnc32)[C@H](O)[C@@H]1O)NCc1ccccn1	x	x	n	x	x	x	x
CCc1ccccc1NC(=O)Cn1nnc(C(=O)NCc2cccs2)c1N	n	n	n	n	n	51	n
CC(=O)Nc1ccc(-c2cc3ccccc3o2)cc1	n	n	n	n	n	n	n
O=C(CC1CCCCC1)NCC1CCCO1 (stereo not drawn)	n	n	n	n	n	n	x
COc1ccc(/C=C2\Oc3cc(OCC(=O)N4CCC[C@H]4C(=O)O)ccc3C2=O)c(OC)c1OC	n	n	n	n	n	n	x
COc1cc(N/N=C/c2ccc(N(C)C)cc2)ncn1	n	n	n	n	n	n	n
Cc1cc(C)nc(/N=C(\N)Nc2cccc(OCc3ccccc3)c2)n1	n	n	n	n	n	70	n
Cc1cc(-n2c(C)cc(C(=O)CSc3ncnc4ccccc34)c2C)no1	n	n	n	n	72.8	55.5	n
Nc1nc(Cl)nc2c1ncn2C1OC(CO)C(O)C1O (stereo not drawn)	x	x	n	x	x	x	x
O=C(Nc1ccc2c(c1)CCC2)c1cccc(OC(F)F)c1	x	n	n	x	n	n	n
CC[n+]1c(/C=C/c2ccc(OC)c(OC)c2)ccc2ccccc21	n	n	n	n	n	n	n
SMILES	EBV LMP1 NFkB	697 NFkB inh	Shn3 3UTR inh	TRPM1 prom inh	Gli-Sufu block	Jurkat NFkB inh	Jurkat NFkB conf
CC(=O)O[C@H]1C(=O)[C@@]2(C)[C@H]([C@H](OC(=O)c3ccccc3)[C@]3(O)C[C@H](OC(=O)[C@H](O)[C@@H](NC(=O)c4ccccc4)c4ccccc4)C(C)=C1C3(C)C)[C@]1(OC(C)=O)CO[C@@H]1C[C@@H]2O	n	n	n	n	n	69.6	68.1
O=C(CSc1nnc(-c2csc3c2CCCC3)o1)Nc1ccccc1	n	n	n	n	n	n	n
Cc1ccc(NC(=S)NNC(=S)Nc2ccc(C)cc2C)cc1	n	n	n	n	n	66	n
COc1ccccc1NC(=O)c1ccc(-c2ccc(Br)cc2)o1	n	n	n	n	n	56.9	n
COc1ccc(S(=O)(=O)Nc2ccccc2C(=O)N2CCCC2)cc1OC	n	n	n	n	n	n	x
CCc1c(C(=O)NC2CCCCC2)[nH]c(C)c1C(C)=O	n	n	n	n	n	n	x
COc1ccc(CNC(=O)CN(C)S(=O)(=O)c2ccc(Cl)cc2)cc1	n	n	n	n	n	n	x
CN(Cc1ccccc1)S(=O)(=O)c1ccc(NC(=S)NC(=O)C2CCCC2)cc1	n	n	n	n	n	63	n
Cc1ccc(S(=O)(=O)/N=C2\C=C(Nc3ccc(O)cc3)C(=O)c3ccccc32)cc1	88.5	n	97.3	98.7	94.4	64.3	99.3
Cc1cc(NC(=O)CSc2nnc(-c3ccccc3)c(-c3ccccc3)n2)no1	n	n	n	n	n	60	n
O=C(Nc1ccc(Cl)cc1)Nc1ccc2c(c1)OCO2	n	n	n	n	n	n	n
Cc1[nH]c2ccccc2c1CC#N	n	n	x	n	n	n	x
COc1ccc(C(Nc2cccc([N+](=O)[O-])c2)P(=O)(OC(C)C)OC(C)C)cc1 (stereo not drawn)	n	n	n	n	n	n	x
COCCCn1c(SCC(=O)Nc2ccc(NC(=O)c3ccco3)c(OC)c2)nc2ccccc2c1=O	n	n	n	n	n	n	x
COc1ccc(CNC(=O)c2c(C)oc3c2C(=O)c2ccccc2C3=O)cc1	n	n	n	104	64	60	59
O=[N+]([O-])c1ccccc1/C=C/c1ccc2ccccc2n1	n	n	n	n	n	n	n
COC(=O)c1ccc(C(=O)OC)c(NC(=O)Nc2ccc3c(c2)OCO3)c1	n	n	n	n	n	n	x
COc1ccc(N=C2S/C(=C\c3ccc(N4CCOCC4)o3)C(=O)N2CCc2c[nH]c3ccccc23)cc1	n	n	95.0	n	x	100.0	n

Screening results from PubChem.
